# Data: PubChem BioAssay AID624300 (Southern Research Specialized Biocontainment Screening …, 2012)
# Hit rate of the full screen: of about 2,400 compounds, about 360 (15%) were called active.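 Rule for the calls: active = viability falls under 70% at one or more tested concentrations, taken as toxicity; inactive = viability stays over 70% at every dose.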 A selection follows. Measured potencies and affinities stand elsewhere.
# Assay: viability loss in HeLa cells – cytotoxicity control for MgcRacGAP inhibitor project, dose response (AID 624300)
# Settings: CellTiter-Glo luminescence, 24 h; series mostly up to 100 µM
row,Compound,outcome
1,COC(=O)CC1SC(=O)NC1=Nc1ccc(O)cc1 (centres undefined),inactive
2,S=c1[nH]c2ccccc2n2c(=S)[nH]nc12,inactive
3,O=C(CNC(=O)c1cccs1)N/N=C/c1ccc(O)cc1O,inactive
4,COc1ccc(N2CCN(C(CNS(=O)(=O)c3cccs3)c3cccnc3)CC2)cc1 (centres undefined),inactive
5,O=C1Nc2ccccc2C1=Nc1ccc2[nH]c3ccccc3c2c1,inactive
6,COc1ccc(CN(C)CC(=O)Nc2ccc(Cl)cc2C(F)(F)F)c(OC)c1,inactive
7,O=S(=O)(O)c1cc(O)c2ccc(Nc3ccccc3)cc2c1,inactive
8,O=S(=O)(O)c1ccc(O)c2cc(Nc3ccccc3)ccc12,inactive
9,CCOc1ccccc1Oc1cn[nH]c1-c1ccc(O)cc1O,inactive
10,COc1cc(CNc2ccc3[nH]c(=O)[nH]c3c2)ccc1OCc1cccc(C)c1,inactive
11,COC(=O)C1=C(O)/C(=C\c2ccc(O)c(OC)c2)N=C1C,inactive
12,COc1cc(/C=C2\Oc3cc(O)ccc3C2=O)ccc1O,inactive
13,CCOc1cc(/C=N/NC(=O)c2c(-c3ccccc3)noc2C)ccc1O,inactive
14,O=C1ON=C(c2ccccc2)/C1=C/c1ccco1,inactive
15,O=C1/C(=C/c2ccc(O)c(O)c2)Oc2cc(O)ccc21,inactive
16,COc1cc(/C=C2/C(=O)NN(c3ccc(Cl)cc3)C2=O)cc(Br)c1O,inactive
17,O=[N+]([O-])c1cccc(S(=O)(=O)N/N=C/c2ccc(O)cc2)c1,inactive
18,COc1cc(/C=C/CN2CCC(Oc3ccc(C(=O)N4CCCC4)cc3)CC2)ccc1O,inactive
19,Nc1ccc(N2CCN(c3ccc(F)cc3)CC2)cc1,inactive
20,c1ccc(CNc2ccc(N3CCOCC3)cc2)cc1,inactive

row,Compound,outcome
1,COc1ncnc2c1ncn2CCCNc1ccc(C)c(C)c1,inactive
2,Cc1[nH]c2ccccc2c1/C=N/Nc1nncn1N,inactive
3,C/C(=N\Nc1nc2ccccc2[nH]1)c1cccs1,inactive
4,Cc1cc(C)nc(N/N=C/c2c[nH]c3ccccc23)n1,inactive
5,O=C(O)c1ccc(N/N=C/c2c[nH]c3ccccc23)cc1,inactive
6,O=c1cc(CN2CCOCC2)c2ccc(O)c(O)c2o1,inactive
7,COc1cc(/C=N/NC(=O)Cn2nnc3ccccc32)ccc1O,inactive
8,O=C(Nc1ccc(O)cc1)c1cc2ccccc2c(=O)s1,inactive
9,CC[N+](CC)(CC)CCCCOc1ccc2c(c1)C(=O)c1cc(OCCCC[N+](CC)(CC)CC)ccc1-2,inactive
10,FC(F)(F)c1cccc(N2CCC(N=CN3CCCCCC3)=N2)c1,inactive
11,Oc1ccc(C=NNc2ccccn2)c(O)c1,inactive
12,Oc1ccc(/C=N/Nc2ccc(C(F)(F)F)cn2)cc1,inactive
13,Oc1cccc(Nc2ccccc2)c1,inactive
14,Nc1ccc(Nc2ccccc2)c(Cl)c1,inactive
15,CCOc1cc(/C=N/NC(=O)c2ccc(NC(=O)C3CC3)cc2)ccc1O,inactive
16,O=C(CCN1CCCCCC1)Nc1ccc2c(c1)OCCO2,inactive
17,C/C(CC(=O)Nc1ccc(N(C)C)cc1)=N\NC(=O)c1ccc([N+](=O)[O-])cc1,inactive
18,O=C(Nc1ccc(O)cc1)c1cccc(Oc2ccc([N+](=O)[O-])cc2)c1,inactive
19,O=C(CNC(=O)c1ccco1)N/N=C/c1ccc(O)cc1O,inactive
20,Cc1ccc(OC(=S)Nc2ccc(O)cc2)cc1,inactive

row,Compound,outcome
1,COc1cc(/C=N/Nc2nc(C)cc(=O)[nH]2)ccc1O,inactive
2,COc1ccc(/C=N/Nc2nc3ccccc3s2)cc1O,inactive
3,COc1cc(/C=N/NC(=O)c2cc3ccccc3[nH]2)ccc1O,inactive
4,Cc1ccsc1/C=N/Nc1nc2ccccc2[nH]1,inactive
5,CCC(=Nc1ccc(N)cc1)C1=C(O)C(C(=O)OC)C(C)(C)CC1=O (centres undefined),inactive
6,COc1ccc(OC)c(CN2CCN(Cc3ccc(OC)c(OC)c3OC)CC2)c1,inactive
7,CC1CC(C)(C)N(C(=O)CN2CCN(C)CC2)c2ccccc21 (centres undefined),inactive
8,COc1ccccc1-n1c(=O)c2c3c(sc2n2c(=S)[nH]nc12)CCC3,inactive
9,Oc1ccc(/C=N/Nc2ncnc3c2ncn3Cc2ccccc2)cc1O,inactive
10,O=[N+]([O-])c1cccc(CN2CCN(c3cccc4[nH]ccc34)CC2)c1,inactive
11,COc1ccccc1/C=C(/C(=O)OCC(=O)Nc1ccc(N(C)C)cc1)c1ccccc1,inactive
12,COc1ccc(S(=O)(=O)N2CCC(N3CCN(c4ccccc4OC)CC3)CC2)cc1,inactive
13,Cc1cccc(CN2CCN(Cc3ccco3)CC2)c1,inactive
14,COc1ccc(NCc2cc3ccccc3[nH]c2=O)cc1,inactive
15,Nc1[nH]c2cc([N+](=O)[O-])ccc2c1-c1ccccn1,inactive
16,CN(C)c1ccc(NC(=O)COC(=O)CNC(=O)c2cccs2)cc1,inactive
17,Cc1cc(OCCCN2CCN(Cc3ccccc3)CC2)ccc1[N+](=O)[O-],inactive
18,Cc1c(N=C2NC(=O)/C(=C/c3ccc(O)cc3)S2)c(=O)n(-c2ccccc2)n1C,inactive
19,O=C(CSc1ccc2ccccc2n1)N/N=C/c1ccc(O)cc1,inactive
